# Assay results: PubChem BioAssay
# Calls of active or inactive are those of the source.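 How the source made its calls, unless noted: active means NADPH fluorescence slope more negative than the mean of all samples by about 3 SD, 99.7% confidence; inactive means the rest.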
# Key:
# [1] = inhibitors of TNFa-induced NFkB p65 translocation, primary screen, imaging, HUVEC, MLSMR starter and 10KST1 sets (AID 438;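 active means inhibition above 20% together with a positive visual image hit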;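 further: compound added about 3h40 before a 20 min TNFalpha stimulation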;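 on inhibition: signal is the nuclear over cytoplasmic p65 intensity ratio per well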); settings: HUVEC TNFa-induced p65 nuclear translocation; cell count: measured here: nuclei count (cytotoxicity indicator), at 2.08 µM; inhibition: at 2 µM, stronger effect = higher value, 0% TNFa-plus-vehicle, 100% no-TNFa wells
# [2] = reduction of polyQ htt aggregates in cells – imaging, exon1htt(103Q)mCFP cells, high-content imaging, primary screen (AID 483;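 active means visual image review flags a hit and inhibition of aggregation exceeds 20%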;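 further: compound exposure lasted 3 days before fixation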;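 on nuclei count: percent of the per-plate median nuclei count of sample wells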); settings: exon1htt(103Q)mCFP cell line, aggregate imaging, at 2 µM; inhibition of aggregation: stronger effect = higher value; nuclei count: measured here: cell count, toxicity
# [3] = endothelial E-selectin expression blockers – imaging, HUVEC, immunofluorescence, MLSMR starter and 10KST1 sets, primary screen (AID 487;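 active means visually confirmed hit in the image check and inhibition above 20%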;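 on inhibition: signal is fraction of cell area covered by stained E-selectin grains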;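 on nuclei count: 100% = median nuclei count of all wells on the same plate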); settings: HUVEC TNFalpha-induced E-selectin immunofluorescence imaging, at 2 µM; inhibition: stronger effect = higher value; nuclei count: measured here: cell number, toxicity
# [4] = target: Voltage-gated potassium channel subunit beta-2 (Rattus norvegicus) (UniProt P62483); test: inhibitors of rat Kvbeta2 reductase activity – biochemical, NADPH fluorescence, primary screen (AID 622;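 active means fluorescence slope higher than the sample average by over 3 SD, cut at about -0.22 in these data, passing the limit was not always enough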;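 further: slope of raw intensity against log time taken from 70 to 1610 s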); settings: recombinant KvBeta, 4-cyanobenzaldehyde reduction, at 10 µM, stronger effect = higher value
# Sequence of Voltage-gated potassium channel subunit beta-2 (Rattus norvegicus) (P62483 whole entry, looked up): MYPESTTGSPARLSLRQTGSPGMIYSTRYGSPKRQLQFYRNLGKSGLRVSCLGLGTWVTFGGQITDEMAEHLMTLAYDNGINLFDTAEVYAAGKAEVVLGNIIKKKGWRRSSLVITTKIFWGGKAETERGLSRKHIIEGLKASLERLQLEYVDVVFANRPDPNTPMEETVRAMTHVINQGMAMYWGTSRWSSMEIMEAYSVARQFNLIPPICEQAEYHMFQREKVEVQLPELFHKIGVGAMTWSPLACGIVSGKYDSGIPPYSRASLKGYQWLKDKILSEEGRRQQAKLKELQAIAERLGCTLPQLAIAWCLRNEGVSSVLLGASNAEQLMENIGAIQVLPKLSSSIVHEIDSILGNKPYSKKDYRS
# [5] = target: Voltage-gated potassium channel subunit beta-2 (Rattus norvegicus) (UniProt P62483); test: enhancers of rat Kvbeta2 NADPH turnover – biochemical, NADPH fluorescence, primary screen (AID 623); settings: Recombinant KvBeta, NADPH fluorescence decrease slope, 10 min; at 10 µM; stronger effect = lower value;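 further: fluorescence intensity change per second fitted from 20 to 320 s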
# [6] = target: Alpha-2C adrenergic receptor (Homo sapiens) (UniProt P18825); test: compounds altering alpha2C-coupled GIRK flux – cell-based, HEK293 alpha2C/GIRK1/2, thallium flux, primary screen (AID 624;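 active means fluorescence slope after compound addition differing from the mean of all screened samples at 99.7% confidence, in either direction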;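 further: slope of fluorescence ratio to pre-addition baseline per second over 15 to 24 s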); settings: thallium flux BTC fluorescence, at 10 µM, actives lie on both sides
# Sequence of Alpha-2C adrenergic receptor (Homo sapiens) (P18825 whole entry, looked up): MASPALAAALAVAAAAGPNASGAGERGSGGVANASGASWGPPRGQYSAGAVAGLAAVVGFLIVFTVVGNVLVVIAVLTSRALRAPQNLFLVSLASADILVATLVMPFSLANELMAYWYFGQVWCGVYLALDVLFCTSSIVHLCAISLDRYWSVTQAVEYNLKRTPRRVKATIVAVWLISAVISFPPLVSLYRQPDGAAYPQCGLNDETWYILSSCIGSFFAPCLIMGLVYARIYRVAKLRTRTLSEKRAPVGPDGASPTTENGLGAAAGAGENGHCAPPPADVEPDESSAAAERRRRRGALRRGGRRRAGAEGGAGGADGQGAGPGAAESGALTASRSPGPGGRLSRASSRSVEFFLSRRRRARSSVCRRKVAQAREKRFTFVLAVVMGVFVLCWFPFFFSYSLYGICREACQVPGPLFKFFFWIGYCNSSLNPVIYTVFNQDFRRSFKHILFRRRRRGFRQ
# [7] = blockers of RIG-like receptor reporter activation – cell-based, Sendai virus stimulus, luciferase, 10K MLSCN set, TLR/RLR signaling modifier project, primary screen (AID 602276;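 active means inhibition at or above 50% at 10 µM; inactive means inhibition below 50%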;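 further: firefly luciferase from ISG56 promoter only with Renilla not read in this screen; 0% = Sendai virus plus DMSO and 100% = medium plus DMSO without virus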); settings: HEK293 RL24 IRF3 luciferase reporter, at 10 µM, stronger effect = higher value
# [8] = TLR3 IRF3 reporter activation blockers – cell-based, poly I:C stimulus, luciferase, 10K MLSCN set, primary screen (AID 602277;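 active means inhibition of the reporter signal at or above 50%; inactive means inhibition below 50%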); settings: HEK293-TLR3 RL24 IRF3 luciferase reporter, at 10 µM, stronger effect = higher value
Compound,cell count [1],inhibition [1],inhibition of aggregation [2],nuclei count [2] [%],inhibition [3],nuclei count [3] [%],fluorescence slope [4],NADPH fluorescence slope [5],slope [6],inhibition [7],inhibition [8]
O=C(CCn1c(=O)sc2ccccc21)Nc1nccs1,575,-22.3% (inactive),4.1% (inactive),65.7,-53% (inactive),98.6,-0.618 (inactive),3e-05 (inactive),0.00595 (inactive),-21.2% (inactive),-66.6% (inactive)
COc1ccc(-c2nnnn2C)cc1S(=O)(=O)NCc1ccccc1,579,0.6% (inactive),7.2% (inactive),106,-49.3% (inactive),110,-0.415 (inactive),5.2e-06 (inactive),0.00442 (inactive),10.3% (inactive),4.79% (inactive)
O=C(Cn1cnc2c(nnn2-c2ccc(F)cc2)c1=O)N1CCCc2ccccc21,654,0.4% (inactive),-21.9% (inactive),130,1.5% (inactive),102,-0.523 (inactive),-1.6e-06 (inactive),0.00588 (inactive),14% (inactive),12.1% (inactive)
O=C(NCc1ccco1)c1cc2cc3ccc(Cl)cc3nc2o1,198,-4.9% (inactive),12.7% (inactive),105,-23.3% (inactive),118,-0.489 (inactive),-3.4e-05 (inactive),0.00854 (inactive),-5.73% (inactive),-43.3% (inactive)
CN(C)S(=O)(=O)Nc1ccc(Br)cc1F,688,-11.1% (inactive),9.4% (inactive),103,-24.9% (inactive),100,-0.439 (inactive),-8.8e-06 (inactive),0.00541 (inactive),8.09% (inactive),15.9% (inactive)
COc1ccc(-c2nc(C)sc2CC(=O)O)cc1,533,-15.7% (inactive),21% (inactive),93.9,-1.1% (inactive),101,-0.463 (inactive),-8.6e-06 (inactive),0.00658 (inactive),11.4% (inactive),28.3% (inactive)
O=C(COC(=O)C1CC(=O)N(c2ccccc2)C1)c1ccccc1 (centres undefined),603,2.4% (inactive),-21% (inactive),99.9,-21% (inactive),123,-0.604 (inactive),-2.9e-05 (inactive),0.00601 (inactive),-13.2% (inactive),-4.16% (inactive)
COc1ccc(NC(=O)CSc2c(C)nn(-c3nnc(C)c(=O)[nH]3)c2C)cc1,387,-4.5% (inactive),-12.6% (inactive),107,-170% (inactive),134,-0.537 (inactive),2e-05 (inactive),0.00687 (inactive),1.41% (inactive),3.06% (inactive)
CCOC(=O)N1CCN(CC(=O)c2c(C)[nH]c3ccccc23)CC1,349,10.5% (inactive),-5.3% (inactive),92.4,-113% (inactive),143,-0.491 (inactive),-6.3e-05 (inactive),0.00584 (inactive),0.348% (inactive),6.29% (inactive)
COc1ccc(S(=O)(=O)Cc2ccc(C(=O)NCCc3ccc(S(N)(=O)=O)cc3)o2)cc1,686,0.6% (inactive),41.2% (active),71.5,-51.1% (inactive),114,-0.561 (inactive),-2.1e-05 (inactive),0.00625 (inactive),9.1% (inactive),28.2% (inactive)
C=CCOc1nc(N(C)C)nc(N(C)C)n1,569,3.6% (inactive),-3.6% (inactive),103,-138% (inactive),96,-0.595 (inactive),-3.9e-05 (inactive),0.00356 (inactive),10.6% (inactive),10.6% (inactive)
Fc1ccc(-n2c(Cc3ccccc3)nnc2SCc2nc(-c3cccs3)no2)cc1,466,2.5% (inactive),0.1% (inactive),86.5,-52.5% (inactive),108,-0.63 (inactive),-4.2e-05 (inactive),0.00381 (inactive),-1.69% (inactive),1.22% (inactive)
CCOCCOc1nc2c(c(=O)n(C)c(=O)n2C)n1Cc1ccc(C)cc1,830,2.3% (inactive),-33.5% (inactive),102,-35.1% (inactive),114,-0.46 (inactive),5.4e-05 (inactive),0.00568 (inactive),-11.5% (inactive),-21.6% (inactive)
O=c1[nH]c2sc3c(c2c2nncn12)CCCC3,420,11.2% (inactive),13.5% (inactive),108,-112% (inactive),111,-0.499 (inactive),-0.000261 (inactive),0.00486 (inactive),7.28% (inactive),-10% (inactive)
